Data as given in PubChem BioAssay AID624002 (National Center for Advancing Translational Sciences (NCATS), 2012).
The list shows a part of the results. Inconclusive results are not listed. The source made the active and inactive calls. The call rests on the fitted dose curve; in most records, active means well fitted inhibition curve with a large enough effect; inconclusive means small, poorly fitted or top-dose-only effect; inactive means no such curve, though single readings can be large or run the other way.

Biological target: Isocitrate dehydrogenase [NADP] cytoplasmic (Homo sapiens) (UniProt O75874)
Sequence (O75874 whole entry R132H, change not shown): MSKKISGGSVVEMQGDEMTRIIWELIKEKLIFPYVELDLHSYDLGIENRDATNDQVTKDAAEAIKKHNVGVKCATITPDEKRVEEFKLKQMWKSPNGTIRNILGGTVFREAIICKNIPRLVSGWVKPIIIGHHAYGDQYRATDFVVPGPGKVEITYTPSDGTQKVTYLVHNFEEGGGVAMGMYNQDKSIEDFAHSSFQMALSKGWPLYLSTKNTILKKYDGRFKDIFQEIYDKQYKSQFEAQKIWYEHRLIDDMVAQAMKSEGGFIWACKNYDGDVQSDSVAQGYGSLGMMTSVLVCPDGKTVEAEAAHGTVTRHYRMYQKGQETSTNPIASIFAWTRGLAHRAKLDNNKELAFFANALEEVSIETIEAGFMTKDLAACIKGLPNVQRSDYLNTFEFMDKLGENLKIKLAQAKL
Assay: qHTS for Inhibitors of mutant isocitrate dehydrogenase 1 (IDH1): Confirmation of Cherrypicks; further: nearly all actives have a fitted effect of over 50% in size
Conditions: IDH1 R132H enzyme, NADPH diaphorase/resazurin fluorescence
Source text: Malignant glioblastomas (WHO grade IV), including primary and secondary glioblastomas, are among the most lethal with a median survival of one year, and unfortunately they are also the most prevalent type of brain tumors. By and large the standard of care of gliomas remains the use of the oral alkylating agent temozolomide and radiotherapy following surgical tumor resection. There is an urgent unmet medical need for novel therapeutics for gliomas. IDH mutations occur in up to 70% of grade II-IV secondary glioblastomas, and IDH1 R132H is the most prevalent mutation. […] Wild-type IDH1 catalyzes the conversion of isocitrate to -ketoglutarate with the concomitant reduction of NADP+ to NADPH. […] Inhibition of the IDH1 R132H enzymatic reaction leads to an increase in the amount of NADPH relative to a DMSO control and a concomitant increase in the fluorescence of the diaphorase/resazurin enzyme product resorufin at 590 nm. […]
Enzyme buffer was dispensed into black, solid 1536-well plates at 3 microL/well in 20 mM Tris buffer, pH 7.5, containing final concentrations of 10 mM MgCl2, 20 mM NaCl, 0.001% Tween20, 0.05% BSA, 2 mM beta-ME and 5.2 nM IDH1 R132H. […] The inherent compound fluorescence was measured at this point at 590 nm on a ViewLux plate reader (Ex 525, Em 598, bodipy filter). […] The %Activity was determined from the corrected fluorescence values. […]
Potency means the concentration at half of the fitted maximal effect.

Structure (SMILES): CC(C)(C)c1ccc(S(=O)(=O)Nc2ccc(O)c(Sc3nc4ccccc4s3)c2)cc1
- Potency: 15.8 µM (active)
